Reference: PubChem BioAssay (Tox21)
Results filed as inconclusive are left out. Calls of active or inactive are those of the source. Unless noted, calls follow the shape of the dose curve; as a rule, active = well fitted curve in the direction sought with a large enough effect in the repeat runs; inconclusive = weak or mixed curves; inactive = no such curve, though single readings can be large; an effect the other way counts as inactive or inconclusive.

Legend:
[1] = qHTS assay to identify small molecule agonists of the sonic hedgehog signaling (Shh) pathway (AID 1259368; calls by dose curve; also: series mostly up to about 92 µM; nearly all actives have a fitted effect of over 15% in size)
Method in brief: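 NIH/3T3-derived 3T3Gli1-Luc cells carrying a stably integrated Gli1 response element–firefly luciferase reporter were plated, left 4 hr at 37 C, then given compounds in DMSO for 24 hr. Luminescence was read 30 min after adding luciferase reagent.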

[2] = qHTS assay to identify small molecule antagonists of the sonic hedgehog signaling (Shh) pathway (AID 1259369; calls by dose curve; also: nearly all actives have a fitted effect of over 45% in size)
Method in brief: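 NIH/3T3-derived 3T3Gli1-Luc cells with stably integrated Gli1-Luc reporter were preincubated 4hr at 37 C, then given compounds in DMSO plus Shh conditioned medium and incubated 24hr. Firefly luciferase luminescence read after 30min reagent at room temperature.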

[3] = biological target: Estrogen receptor beta (Homo sapiens) (UniProt Q92731); assay: qHTS assay to identify small molecule agonists of the estrogen receptor beta (ER-beta) signaling pathway (AID 1259377; active = well fitted activation curve with a large enough effect in the signal ratio in the repeat runs, not every such curve was filed as active; the % refers to the signal ratio)
Estrogen receptor beta (Homo sapiens), sequence (Q92731 whole entry, looked up): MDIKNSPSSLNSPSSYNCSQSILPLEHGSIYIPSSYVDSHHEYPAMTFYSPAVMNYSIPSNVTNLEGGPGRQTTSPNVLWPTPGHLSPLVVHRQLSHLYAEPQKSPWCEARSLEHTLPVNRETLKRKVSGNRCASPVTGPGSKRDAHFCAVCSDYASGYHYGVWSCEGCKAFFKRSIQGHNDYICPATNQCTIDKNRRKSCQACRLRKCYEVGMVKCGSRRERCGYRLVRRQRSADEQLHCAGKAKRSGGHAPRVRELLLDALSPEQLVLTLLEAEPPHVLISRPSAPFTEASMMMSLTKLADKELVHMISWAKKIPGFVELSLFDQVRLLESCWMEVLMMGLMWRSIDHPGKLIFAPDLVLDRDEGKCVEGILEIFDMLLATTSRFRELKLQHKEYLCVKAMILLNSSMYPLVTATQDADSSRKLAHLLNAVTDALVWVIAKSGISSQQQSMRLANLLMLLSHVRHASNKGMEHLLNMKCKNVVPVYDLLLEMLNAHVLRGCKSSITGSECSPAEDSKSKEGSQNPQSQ
Method in brief: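 Read-out: beta-lactamase FRET fluorescence. Cell line: ER-beta-UAS-bla HEK293T in 2% charcoal-stripped FBS. Exposure: 16 hr at 37C. Substrate step: 2 h at room temperature.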

[4] = biological target: Estrogen receptor beta (Homo sapiens) (UniProt Q92731); assay: qHTS assay to identify small molecule antagonists of the estrogen receptor beta (ER-beta) signaling pathway (AID 1259378; active = well fitted inhibition curve with a large enough effect in the signal ratio in the repeat runs, not every such curve was filed as active; the % refers to the signal ratio)
Method in brief: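 Antagonist mode: compounds added to beta-lactamase reporter HEK293T ER-beta-UAS cells stimulated with E2 (1nM final), 16 hr at 37C. LiveBLAzer B/G FRET substrate, 2 hours room temperature, fluorescence read-out.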

[5] = qHTS assay to identify small molecule agonists of the androgen receptor (AR) signaling pathway in the presence of an antagonist - cell viability counter screen (AID 1259379); also: series mostly up to about 92 µM; nearly all actives have a fitted effect of over 25% in size
Method in brief: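 MDA-kb2 human breast carcinoma cells (stable MMTV-luciferase, AR/GR responsive) were seeded 3,000 cells/well, pre-incubated 5 hr at 37C without CO2, then given 3.0uM nilutamide and compounds at 15 concentrations for 16 hr. Viability was read by CellTiter-Fluor fluorescence.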

[6] = qHTS assay to identify small molecule agonists of the estrogen receptor beta (ER-beta) signaling pathway - cell viability counter screen (AID 1259380); also: nearly all actives have a fitted effect of over 30% in size
Method in brief: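 ER-beta-UAS-bla HEK293T cells in medium with 2% charcoal-stripped FBS were preincubated 6 hr at 37C, dosed with compound in DMSO for 16 hr, then after the bla read, CellTiter-Glo was added for 30 min at room temperature; luminescence recorded.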

[7] = qHTS assay to identify small molecule antagonists of the estrogen receptor beta (ER-beta) signaling pathway - cell viability counter screen (AID 1259382);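 also: HEK293T cells carrying ER-beta-UAS-bla reporter stimulated with estradiol; series mostly up to about 92 µM; nearly all actives have a fitted effect of over 55% in size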
Method in brief: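 ER-beta-UAS-bla HEK293T cells (2,000/well, 2% charcoal-stripped FBS) were pre-incubated 6 hr at 37C, then given compound plus 1nM final 17-beta-estradiol for 16 hr. Viability was read in the same wells by CellTiter-Glo luminescence after 30 min at room temperature.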

[8] = biological target: Estrogen receptor (Homo sapiens) (UniProt P03372); assay: qHTS assay to identify small molecule agonists of the estrogen receptor alpha (ER-alpha) signaling pathway in the presence of an antagonist (AID 1259383; calls by dose curve; also: top concentration of the series differs between compounds; nearly all actives have a fitted effect of over 15% in size)
Estrogen receptor (Homo sapiens), sequence (P03372 whole entry, looked up): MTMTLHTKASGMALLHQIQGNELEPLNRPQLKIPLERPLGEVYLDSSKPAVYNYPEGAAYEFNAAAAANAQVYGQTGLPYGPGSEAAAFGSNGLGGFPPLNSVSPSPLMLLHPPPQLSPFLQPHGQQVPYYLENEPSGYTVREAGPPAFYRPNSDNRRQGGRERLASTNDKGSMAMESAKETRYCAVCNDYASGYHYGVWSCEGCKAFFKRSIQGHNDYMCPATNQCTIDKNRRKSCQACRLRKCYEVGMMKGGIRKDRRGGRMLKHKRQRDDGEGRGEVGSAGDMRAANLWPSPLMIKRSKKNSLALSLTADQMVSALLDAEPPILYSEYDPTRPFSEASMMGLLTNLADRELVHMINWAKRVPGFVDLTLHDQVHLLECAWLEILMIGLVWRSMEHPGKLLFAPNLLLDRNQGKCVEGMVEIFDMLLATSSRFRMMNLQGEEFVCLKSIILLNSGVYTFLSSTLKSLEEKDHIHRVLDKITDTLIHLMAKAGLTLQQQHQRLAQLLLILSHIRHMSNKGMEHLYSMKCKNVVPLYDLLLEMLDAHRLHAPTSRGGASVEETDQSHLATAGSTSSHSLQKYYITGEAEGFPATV
Method in brief: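 VM7Luc4E2 cells (endogenous full-length ER-alpha, 4×ERE-luciferase) were precultured 5 days in phenol red-free medium with 10% charcoal-stripped FBS, given 10.0nM ICI-182,780 (final), then treated with compounds at 15 concentrations for 22hr at 37C; luminescence read with ONE-Glo.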

[9] = qHTS assay to identify small molecule agonists or antagonists of the thyroid stimulating hormone receptor (TSHR) signaling pathway - wild type cell line counter screen (AID 1259384; calls by dose curve)
Method in brief: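 Counter screen in untransfected Hek293: compounds (15-point titration, triplicate) plus phosphodiesterase inhibitor Ro20-1724 added after 18 h plating; 30 min RT. Intracellular cAMP via competitive d2/cryptate immunoassay, 1 h incubation.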

[10] = biological target: Thyrotropin receptor (Homo sapiens) (UniProt P16473); assay: qHTS assay to identify small molecule antagonists of the thyroid stimulating hormone receptor (TSHR) signaling pathway (AID 1259385; calls by dose curve; also: nearly all actives have a fitted effect of over 20% in size)
Thyrotropin receptor (Homo sapiens), sequence (P16473 whole entry, looked up): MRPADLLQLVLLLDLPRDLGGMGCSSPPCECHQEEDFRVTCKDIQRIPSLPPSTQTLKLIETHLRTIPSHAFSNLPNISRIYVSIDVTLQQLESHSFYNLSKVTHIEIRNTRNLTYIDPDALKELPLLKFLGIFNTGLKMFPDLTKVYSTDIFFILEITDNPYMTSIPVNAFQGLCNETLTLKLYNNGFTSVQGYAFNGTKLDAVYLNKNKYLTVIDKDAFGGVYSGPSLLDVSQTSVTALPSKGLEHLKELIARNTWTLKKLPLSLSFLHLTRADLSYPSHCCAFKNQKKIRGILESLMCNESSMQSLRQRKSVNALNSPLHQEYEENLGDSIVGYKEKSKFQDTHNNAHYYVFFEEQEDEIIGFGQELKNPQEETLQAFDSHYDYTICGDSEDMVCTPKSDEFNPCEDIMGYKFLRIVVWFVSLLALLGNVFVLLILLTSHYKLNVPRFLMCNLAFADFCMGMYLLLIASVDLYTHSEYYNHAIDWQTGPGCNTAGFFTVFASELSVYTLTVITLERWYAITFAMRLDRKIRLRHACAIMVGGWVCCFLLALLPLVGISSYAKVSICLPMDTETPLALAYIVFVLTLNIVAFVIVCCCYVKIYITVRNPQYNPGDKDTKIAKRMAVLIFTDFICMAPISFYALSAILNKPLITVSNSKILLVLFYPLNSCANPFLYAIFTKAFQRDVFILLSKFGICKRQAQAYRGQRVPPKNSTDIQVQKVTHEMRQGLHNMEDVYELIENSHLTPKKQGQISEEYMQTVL
Method in brief: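 Antagonist mode: compound-treated TSHR-expressing HEK293 cells were stimulated with 1.5 ng/mL TSH (final) in presence of Ro20-1724 for 30 min at RT. HTRF cAMP detection after 1 h; each compound tested at 15 concentrations, triplicate.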

[11] = qHTS assay to identify small molecule agonists of the estrogen receptor alpha (ER-alpha) signaling pathway in the presence of an antagonist - cell viability counter screen (AID 1259386);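 also: series mostly up to about 92 µM; cells exposed to compounds for 22 h at 37 °C before the viability read; nearly all actives have a fitted effect of over 30% in size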
Method in brief: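 VM7Luc4E2 cells (endogenous full-length ER-alpha, 4×ERE-luciferase) were held 5 days in phenol red-free medium with 10% charcoal-stripped FBS, plated, then given 10.0nM ICI-182,780 and compounds at 15 concentrations for 22hr at 37C; viability read by CellTiter-Fluor fluorescence.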

[12] = biological target: Progesterone receptor (Homo sapiens) (UniProt P06401); assay: qHTS assay to identify small molecule agonists of the progesterone receptor (PR) signaling pathway (AID 1346784; calls by dose curve; also: nearly all actives have a fitted effect of over 30% in size)
Progesterone receptor (Homo sapiens), sequence (P06401 whole entry, looked up): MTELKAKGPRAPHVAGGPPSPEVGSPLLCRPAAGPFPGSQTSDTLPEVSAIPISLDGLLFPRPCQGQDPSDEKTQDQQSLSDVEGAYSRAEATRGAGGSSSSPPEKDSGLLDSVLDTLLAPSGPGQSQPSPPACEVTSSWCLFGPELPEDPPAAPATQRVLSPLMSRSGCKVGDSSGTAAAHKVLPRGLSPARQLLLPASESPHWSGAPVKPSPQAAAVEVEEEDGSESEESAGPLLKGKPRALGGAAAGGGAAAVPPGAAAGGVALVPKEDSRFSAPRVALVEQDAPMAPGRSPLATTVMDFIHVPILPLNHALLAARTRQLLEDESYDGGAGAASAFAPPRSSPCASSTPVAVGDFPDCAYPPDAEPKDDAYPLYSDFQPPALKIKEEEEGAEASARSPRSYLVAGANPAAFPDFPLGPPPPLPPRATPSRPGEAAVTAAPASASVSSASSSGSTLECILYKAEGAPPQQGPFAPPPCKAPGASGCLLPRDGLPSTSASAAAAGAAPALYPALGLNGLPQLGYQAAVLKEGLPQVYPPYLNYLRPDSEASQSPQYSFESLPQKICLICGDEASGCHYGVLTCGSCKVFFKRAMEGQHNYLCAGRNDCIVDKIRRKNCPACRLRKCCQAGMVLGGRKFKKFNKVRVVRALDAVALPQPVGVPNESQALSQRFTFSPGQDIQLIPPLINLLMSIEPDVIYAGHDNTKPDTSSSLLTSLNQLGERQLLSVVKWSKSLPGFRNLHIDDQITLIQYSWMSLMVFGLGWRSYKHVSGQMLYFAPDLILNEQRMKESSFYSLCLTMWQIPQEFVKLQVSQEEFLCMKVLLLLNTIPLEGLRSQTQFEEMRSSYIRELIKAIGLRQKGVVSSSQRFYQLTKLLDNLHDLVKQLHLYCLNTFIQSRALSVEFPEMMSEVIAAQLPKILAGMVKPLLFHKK
Method in brief: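 Compounds were tested for PR agonism in HEK 293T cells bearing a beta-lactamase gene under UAS control. Treatment lasted 16 hr at 37C; signal came from fluorescence of a FRET substrate.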

[13] = biological target: Progesterone receptor (Homo sapiens) (UniProt P06401); assay: qHTS assay to identify small molecule antagonists of the progesterone receptor (PR) signaling pathway (AID 1346795; active = well fitted inhibition curve with a large enough effect in the signal ratio in the repeat runs, not every such curve was filed as active; the % refers to the signal ratio)
Method in brief: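 In HEK293T cells bearing the PR-UAS-bla reporter, compound effects on promegestone-driven (1 nM) beta-lactamase expression are assessed after 16 hr using a fluorescent FRET substrate incubated 2 hr at room temperature.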

[14] = qHTS assay to identify small molecule antagonists of the progesterone receptor (PR) signaling pathway - cell viability counter screen (AID 1346798); also: series mostly up to about 92 µM; nearly all actives have a fitted effect of over 50% in size
Method in brief: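 Following a 4 hr attachment, PR-UAS-bla HEK293T cells in charcoal-stripped FBS medium were exposed to compounds with R5020 for 16 hr; CellTiter-Glo was added and luminescence read after 30 min at room temperature.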

[15] = qHTS assay to identify small molecule agonists of the progesterone receptor (PR) signaling pathway - cell viability counter screen (AID 1346799; calls by dose curve; also: nearly all actives have a fitted effect of over 45% in size)
Method in brief: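 Here, 3,000 PR-UAS-bla HEK293T cells per well were treated with compounds for 16 hr after a 6 hr preincubation at 37C and 5% CO2; cell viability is the CellTiter-Glo luminescence signal.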

[16] = qHTS assay to identify small molecule antagonists of the TGF-beta/Smad signaling pathway - cell viability counter screen (AID 1346824); also: nearly all actives have a fitted effect of over 50% in size
Method in brief: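 Cytotoxicity counter-screen run in the same wells as the beta-lactamase Smad reporter read: CellTiter-Glo luminescence after 30 min at room temperature. HEK 293T SBE-bla cells had 5 hr compound exposure at 37 C with TGF-beta1 (0.25 ng/mL stock).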

[17] = qHTS assay to identify small molecule agonists of the TGF-beta/Smad signaling pathway - cell viability counter screen (AID 1346829); also: top concentration of the series differs between compounds; nearly all actives have a fitted effect of over 45% in size
Method in brief: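 Same-well cytotoxicity: CellTiter-Glo added after the 2 hr room-temperature beta-lactamase substrate step, luminescence measured 30 min later; cells had 5 hr of compound at 37 C.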

[18] = biological target: Thyrotropin-releasing hormone receptor (Homo sapiens) (UniProt P34981); assay: qHTS assay to identify small molecule antagonists of the thyrotropin-releasing hormone receptor (TRHR) signaling pathway (AID 1346877; active = well fitted inhibition curve with a large enough effect in the repeat runs, not every such curve was filed as active; also: series mostly up to about 51 µM)
Thyrotropin-releasing hormone receptor (Homo sapiens), sequence (P34981 whole entry, looked up): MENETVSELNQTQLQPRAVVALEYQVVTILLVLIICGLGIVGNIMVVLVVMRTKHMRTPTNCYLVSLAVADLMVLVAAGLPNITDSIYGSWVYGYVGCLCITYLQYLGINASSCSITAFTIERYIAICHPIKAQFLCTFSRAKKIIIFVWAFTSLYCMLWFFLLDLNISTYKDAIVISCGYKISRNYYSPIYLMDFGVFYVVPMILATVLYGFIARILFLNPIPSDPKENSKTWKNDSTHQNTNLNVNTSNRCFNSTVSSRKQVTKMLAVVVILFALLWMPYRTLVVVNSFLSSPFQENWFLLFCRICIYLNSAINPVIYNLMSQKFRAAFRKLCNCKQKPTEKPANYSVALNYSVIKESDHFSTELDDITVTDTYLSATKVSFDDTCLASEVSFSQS
Method in brief: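 TRHR-expressing HEK293 cells were seeded, cultured 18 h at 37 °C, then loaded with calcium dye for 2 h. Compounds were pre-incubated 5 min at room temperature before 1 nM TRH (final) was added, and kinetic fluorescence was recorded for 3 min.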

[19] = biological target: Androgen receptor (Homo sapiens) (UniProt P10275); assay: qHTS assay to identify small molecule agonists of the androgen receptor (AR) signaling pathway in the presence of an antagonist (AID 1259381; calls by dose curve; also: nearly all actives have a fitted effect of over 15% in size)
Androgen receptor (Homo sapiens), sequence (P10275 whole entry, looked up): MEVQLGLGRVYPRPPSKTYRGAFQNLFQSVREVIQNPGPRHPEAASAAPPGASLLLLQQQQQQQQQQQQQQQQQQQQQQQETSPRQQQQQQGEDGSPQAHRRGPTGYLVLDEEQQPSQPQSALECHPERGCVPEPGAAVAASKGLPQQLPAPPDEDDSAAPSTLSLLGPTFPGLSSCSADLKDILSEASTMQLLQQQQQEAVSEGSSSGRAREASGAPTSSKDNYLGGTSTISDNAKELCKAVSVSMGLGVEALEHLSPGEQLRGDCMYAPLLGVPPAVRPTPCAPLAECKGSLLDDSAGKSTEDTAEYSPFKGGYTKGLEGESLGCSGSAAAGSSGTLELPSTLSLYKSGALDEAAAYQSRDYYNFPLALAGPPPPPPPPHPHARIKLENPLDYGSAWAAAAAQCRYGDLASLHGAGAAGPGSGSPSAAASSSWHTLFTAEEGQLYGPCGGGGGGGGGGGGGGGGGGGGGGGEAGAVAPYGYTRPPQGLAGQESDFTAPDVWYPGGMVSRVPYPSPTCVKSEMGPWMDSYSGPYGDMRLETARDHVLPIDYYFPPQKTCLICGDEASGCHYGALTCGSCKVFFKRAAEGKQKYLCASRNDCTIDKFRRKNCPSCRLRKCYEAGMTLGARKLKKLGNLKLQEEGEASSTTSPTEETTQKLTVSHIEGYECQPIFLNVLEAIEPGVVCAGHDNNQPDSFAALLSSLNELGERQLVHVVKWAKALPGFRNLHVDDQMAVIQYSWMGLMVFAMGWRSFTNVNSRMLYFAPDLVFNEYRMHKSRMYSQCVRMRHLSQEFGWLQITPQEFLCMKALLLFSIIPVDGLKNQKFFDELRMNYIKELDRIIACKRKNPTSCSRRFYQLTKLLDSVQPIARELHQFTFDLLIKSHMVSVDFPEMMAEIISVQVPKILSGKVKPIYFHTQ
Method in brief: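 MDA-kb2 human breast carcinoma cells carrying an MMTV-luciferase reporter (AR- and GR-responsive) were treated with compounds at 15 concentrations plus 3.0uM final nilutamide for 16hr at 37C without CO2; luminescence was read after ONE-Glo addition.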

[20] = qHTS assay to identify small molecule agonists of the TGF-beta/Smad signaling pathway (AID 1346859; active = well fitted activation curve with a large enough effect in the signal ratio in the repeat runs, not every such curve was filed as active; the % refers to the signal ratio; also: series mostly up to about 77 µM)
Method in brief: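 Each well held 4,000 SBE-bla HEK 293T cells incubated overnight before compound addition; 5 hr later the cleavable FRET substrate went on for 2 hr at room temperature, and fluorescence was read at two emissions.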

Measured: Potency

C[C@H](N)[C@H](O)c1cccc(O)c1
inactive: [1] | [2] | [3] | [4] | [5] | [6] | [7] | [8] | [9] | [10] | [11] | [12] | [13] | [14] | [15] | [16] | [17] | [18]

Nc1ccc(S(=O)(=O)Nc2ccc(Cl)nn2)cc1
inactive: [1] | [2] | [3] | [4] | [5] | [6] | [19] | [7] | [8] | [11] | [12] | [13] | [14] | [15] | [16] | [17] | [20] | [18]

CC(C)=O
inactive: [1] | [2] | [3] | [4] | [5] | [6] | [19] | [7] | [8] | [9] | [10] | [11] | [12] | [13] | [14] | [15] | [16] | [17] | [20] | [18]

CCCCCCCCCC(C)=O
inactive: [1] | [2] | [3] | [4] | [5] | [6] | [19] | [7] | [8] | [9] | [10] | [11] | [12] | [13] | [14] | [15] | [16] | [17] | [20] | [18]

CC(C)CC(=O)O
inactive: [1] | [2] | [3] | [4] | [5] | [6] | [7] | [8] | [9] | [10] | [11] | [12] | [13] | [14] | [16] | [17] | [20] | [18]

COc1nccnc1NS(=O)(=O)c1ccc(N)cc1
inactive: [1] | [2] | [3] | [4] | [5] | [6] | [19] | [7] | [9] | [10] | [11] | [14] | [15] | [16] | [17] | [18]

Cc1ccc(C=O)cc1C
inactive: [1] | [2] | [3] | [4] | [5] | [6] | [7] | [8] | [9] | [10] | [11] | [12] | [13] | [14] | [16] | [17] | [20] | [18]
